Experimental data published in PubChem BioAssay.
Inconclusive results are not listed. Calls of active or inactive are those of the source. Unless noted, the rule behind the calls is not given here.

What was measured:
[1] = yeast TOR pathway RPL19A-GFP modulators, primary screen, cell-based, S. cerevisiae, multiplex flow cytometry (AID 1862; in the data active = percent of DMSO control GFP below about 86%;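 note: lower values mimic rapamycin by blocking the RPL19A rise seen in DMSO cells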); settings: S. cerevisiae RPL19A-GFP strain, flow cytometry fluorescence, 3 h; at 10 µM; stronger effect = lower value
[2] = modulators of MEP2-GFP levels in yeast, primary screen, S. cerevisiae, multiplex flow cytometry (AID 1867;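 active = GFP response, as percent of the DMSO control, above the screen-wide mean plus 3 SD, about 139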;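 note: median GFP channel fluorescence of barcode-gated MEP2-GFP cells measured by flow cytometry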); settings: S. cerevisiae MEP2-GFP strain, 3 h, at 10 µM, stronger effect = higher value
[3] = modulators of CIT2-GFP expression in yeast, primary screen, S. cerevisiae, GFP fusion, multiplex flow cytometry (AID 1870;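 active = percent response above a set limit, the screen-wide mean plus 3 SD, cut at about 130% in these data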;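 note: barcoded CIT2-GFP strain pooled with four other GFP strains with rapamycin as positive control; median GFP fluorescence per well over plate mean of DMSO wells so 100% = DMSO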); settings: 3 h, at 10 µM, stronger effect = higher value
[4] = modulators of LAP4-GFP expression in yeast, primary screen, S. cerevisiae, multiplex flow cytometry (AID 1873;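 active = GFP signal, as percent of the solvent control, above the screen mean plus 3 SD, about 149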); settings: 3 h, at 10 µM, stronger effect = higher value
[5] = modulators of AGP1-GFP expression in yeast TOR pathway, primary screen, cell-based, multiplex flow cytometry, S. cerevisiae (AID 1887;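 active = GFP signal above the screen-wide mean plus 3 SD, that is over about 124.5% of the solvent control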;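 note: AGP1-GFP fusion strain of S. cerevisiae within a five-strain barcoded multiplex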); settings: 3 h, at 10 µM, stronger effect = higher value
[6] = inhibitors of CD8+ T cell-vesicle binding, pilot screen, LFA-1/ICAM-1 modulator project, MLPCN validation set, flow cytometry (AID 2523;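 active = response below a set limit, under 55% cells CD8-positive and vesicle-bound, and CD8 cells' 90th-percentile brightness under 279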;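 for vesicle binding response: mean PE anti-B7-1 fluorescence of CD8+ cells relative to row control; 100% = QL9-loaded vesicles with DMSO vehicle in the same plate row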); settings: 2C mouse CD8+ T cells, at 7 µM, stronger effect = lower value; double positive events: measured here: CD8+/vesicle+ event percentage
[7] = target: Integrin beta-1 (Homo sapiens) + Integrin alpha-4 (Homo sapiens) (UniProt P13612+P05556); test: inhibition of HUTS-21 binding to VLA-4, pilot screen, VLA-4 allosteric modulator project, U937 cells, HUTS-21 mAb, flow cytometry, validation set (AID 2674;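 active = inhibition above 50%, about 3 SD of the validation set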;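 note: antibody binding induced by the VLA-4 ligand LDV present at three times its Kd; 0% = LDV ligand with antibody and no compound and 100% = antibody without LDV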); settings: HUTS-21 LIBS mAb binding, at 6.7 µM, stronger effect = higher value
[8] = superoxide lowering in aged yeast cells, pilot screen, validation compound set (AID 2706;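 active = superoxide response below 65% of plate, a cut near 3 SD across the whole screen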;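 note: yeast exposed to compound for one week at 30 degrees C before staining; 100% = mean of all compound wells on the same plate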); settings: S. cerevisiae aging, superoxide DHE fluorescence; at 10 µM; stronger effect = lower value
[9] = target: Beta-adrenergic receptor kinase 1 (Homo sapiens) (UniProt P25098); test: GRK2 binders displacing RNA aptamer, biochemical, validation, human GRK2, bead flow cytometry (AID 488806;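 active = aptamer binding inhibition above 30%, about 3 SD of noise from non-fluorescent compounds; inactive = inhibition at or below 30%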); settings: bead-bound GRK2, FAM-aptamer displacement, at 10 µM, stronger effect = higher value
Beta-adrenergic receptor kinase 1 (Homo sapiens), sequence (P25098 whole entry, looked up): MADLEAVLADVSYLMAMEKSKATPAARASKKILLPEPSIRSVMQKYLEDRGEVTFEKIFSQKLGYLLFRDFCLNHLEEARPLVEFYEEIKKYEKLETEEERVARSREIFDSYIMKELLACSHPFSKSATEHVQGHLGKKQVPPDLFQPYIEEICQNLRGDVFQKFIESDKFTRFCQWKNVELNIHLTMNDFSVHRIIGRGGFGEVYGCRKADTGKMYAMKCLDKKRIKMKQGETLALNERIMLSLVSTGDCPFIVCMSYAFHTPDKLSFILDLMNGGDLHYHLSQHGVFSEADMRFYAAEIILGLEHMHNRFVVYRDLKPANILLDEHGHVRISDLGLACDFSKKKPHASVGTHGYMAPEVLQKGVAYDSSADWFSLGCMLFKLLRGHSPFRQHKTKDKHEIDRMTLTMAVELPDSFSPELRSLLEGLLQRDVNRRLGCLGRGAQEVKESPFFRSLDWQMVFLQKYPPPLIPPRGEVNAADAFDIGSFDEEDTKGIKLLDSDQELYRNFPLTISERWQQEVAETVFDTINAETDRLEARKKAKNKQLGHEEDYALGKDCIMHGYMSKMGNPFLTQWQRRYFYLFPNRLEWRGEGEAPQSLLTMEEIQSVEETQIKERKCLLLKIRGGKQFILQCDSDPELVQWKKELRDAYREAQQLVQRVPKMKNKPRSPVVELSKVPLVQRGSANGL

[10] = target: Beta-2 adrenergic receptor (Homo sapiens) (UniProt P07550); test: beta2AR agonists driving receptor internalization, pilot screen, cell-based, FAP fluorogen, flow cytometry, validation set (AID 504459;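 active = percent response above 42, roughly 3 SD of non-fluorescent test compounds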;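 note: agonist-driven loss of surface beta2AR via internalization measured by FAP dye flow cytometry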); settings: Am2.2-beta2AR cells, FAP surface receptor flow cytometry; at 10 µM; stronger effect = higher value
Beta-2 adrenergic receptor (Homo sapiens), sequence (P07550 whole entry, looked up): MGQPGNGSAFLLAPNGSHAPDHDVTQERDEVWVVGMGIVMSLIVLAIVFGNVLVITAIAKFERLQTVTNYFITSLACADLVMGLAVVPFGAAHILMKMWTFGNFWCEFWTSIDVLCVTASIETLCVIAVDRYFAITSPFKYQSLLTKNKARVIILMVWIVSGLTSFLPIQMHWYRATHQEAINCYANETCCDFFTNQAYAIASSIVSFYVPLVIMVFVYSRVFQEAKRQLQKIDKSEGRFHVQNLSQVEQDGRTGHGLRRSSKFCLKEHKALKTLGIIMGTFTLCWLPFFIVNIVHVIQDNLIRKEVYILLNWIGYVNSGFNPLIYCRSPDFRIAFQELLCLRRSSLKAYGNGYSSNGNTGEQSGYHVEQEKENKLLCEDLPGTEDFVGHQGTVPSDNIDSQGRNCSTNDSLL

[11] = target: AP-2 complex subunit beta (Homo sapiens) (UniProt P63010); test: inhibitors of arrestin peptide binding to AP2, pilot screen, biochemical, validation set, GST-AP2 beads, flow cytometry (AID 504541;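 active = inhibition above 54%, about 3 SD of non-fluorescent compounds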;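 note: AP2 carries R879A mutation and is captured from E. coli lysate; bead-bound FITC arrestin peptide fluorescence measuring arrestin peptide binding to AP2; 0% = DMSO wells and 100% = excess unlabeled arrestin peptide control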); settings: FITC arrestin peptide, at 10 µM, stronger effect = higher value
AP-2 complex subunit beta (Homo sapiens), sequence (P63010 whole entry, looked up, one chain of several): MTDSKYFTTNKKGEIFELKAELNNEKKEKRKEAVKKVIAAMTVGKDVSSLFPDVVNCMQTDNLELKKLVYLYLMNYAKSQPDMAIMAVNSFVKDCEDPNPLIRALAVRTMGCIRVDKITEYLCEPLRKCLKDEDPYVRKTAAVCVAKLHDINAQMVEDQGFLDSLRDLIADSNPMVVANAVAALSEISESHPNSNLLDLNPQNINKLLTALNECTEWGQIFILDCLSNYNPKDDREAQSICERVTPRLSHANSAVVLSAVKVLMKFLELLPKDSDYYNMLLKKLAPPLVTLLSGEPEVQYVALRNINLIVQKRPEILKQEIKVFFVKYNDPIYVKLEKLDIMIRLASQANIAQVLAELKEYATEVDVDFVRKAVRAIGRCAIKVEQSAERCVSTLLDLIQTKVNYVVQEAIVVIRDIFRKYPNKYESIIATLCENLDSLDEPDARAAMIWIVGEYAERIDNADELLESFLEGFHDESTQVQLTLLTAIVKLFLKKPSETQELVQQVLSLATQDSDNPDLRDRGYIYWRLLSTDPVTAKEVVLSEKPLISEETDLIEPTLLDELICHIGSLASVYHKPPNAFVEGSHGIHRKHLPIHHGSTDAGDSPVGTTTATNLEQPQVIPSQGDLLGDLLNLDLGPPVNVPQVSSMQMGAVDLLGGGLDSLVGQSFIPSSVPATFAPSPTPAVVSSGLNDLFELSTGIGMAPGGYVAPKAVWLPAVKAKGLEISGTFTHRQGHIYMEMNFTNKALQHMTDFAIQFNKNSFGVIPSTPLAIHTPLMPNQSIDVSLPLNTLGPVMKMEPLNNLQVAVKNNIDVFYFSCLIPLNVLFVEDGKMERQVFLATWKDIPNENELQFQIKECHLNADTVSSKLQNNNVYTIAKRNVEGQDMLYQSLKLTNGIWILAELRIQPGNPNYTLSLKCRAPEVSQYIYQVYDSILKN

[12] = yeast V-ATPase proton transport modulators, S. cerevisiae, pHLuorin, HTS validation (AID 504600; in the data active = response above about 15%;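 note: plate controls were DMSO for no effect and reference compound for full effect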); settings: S. cerevisiae pHLuorin cytosolic pH, at 10 µM, stronger effect = higher value
[13] = tested on: anti-desmoglein-3 scFv antibody binding to human DSG3; test: inhibitors of anti-DSG3 scFv binding to DSG3, pilot screen, biochemical, validation compound set, bead-based, flow cytometry (AID 588368;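 active = binding below the plate cutoff, the plate median minus 3 SD, with a reading above zero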;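 note: signal is the median channel fluorescence of bead-bound GFP antibody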); settings: Protein G beads, DSG3-Fc, scFv-GFP binding, at 10 µM, stronger effect = lower value
[14] = tested on: Botulinum neurotoxin type F light chain protease (Clostridium botulinum); test: Botulinum neurotoxin type F light chain protease inhibition, multiplex microsphere flow cytometry, validation set (AID 588459); settings: multiplex microsphere protease substrate cleavage assay, at 10 µM, stronger effect = higher value
[15] = target: Botulinum neurotoxin type A (Clostridium botulinum) (UniProt P0DPI0); test: BoNT/A light chain protease inhibitors, biochemical, multiplex microsphere flow cytometry, validation set (AID 588460); settings: at 10 µM, stronger effect = higher value
Botulinum neurotoxin type A (Clostridium botulinum), sequence (P0DPI0 whole entry, looked up): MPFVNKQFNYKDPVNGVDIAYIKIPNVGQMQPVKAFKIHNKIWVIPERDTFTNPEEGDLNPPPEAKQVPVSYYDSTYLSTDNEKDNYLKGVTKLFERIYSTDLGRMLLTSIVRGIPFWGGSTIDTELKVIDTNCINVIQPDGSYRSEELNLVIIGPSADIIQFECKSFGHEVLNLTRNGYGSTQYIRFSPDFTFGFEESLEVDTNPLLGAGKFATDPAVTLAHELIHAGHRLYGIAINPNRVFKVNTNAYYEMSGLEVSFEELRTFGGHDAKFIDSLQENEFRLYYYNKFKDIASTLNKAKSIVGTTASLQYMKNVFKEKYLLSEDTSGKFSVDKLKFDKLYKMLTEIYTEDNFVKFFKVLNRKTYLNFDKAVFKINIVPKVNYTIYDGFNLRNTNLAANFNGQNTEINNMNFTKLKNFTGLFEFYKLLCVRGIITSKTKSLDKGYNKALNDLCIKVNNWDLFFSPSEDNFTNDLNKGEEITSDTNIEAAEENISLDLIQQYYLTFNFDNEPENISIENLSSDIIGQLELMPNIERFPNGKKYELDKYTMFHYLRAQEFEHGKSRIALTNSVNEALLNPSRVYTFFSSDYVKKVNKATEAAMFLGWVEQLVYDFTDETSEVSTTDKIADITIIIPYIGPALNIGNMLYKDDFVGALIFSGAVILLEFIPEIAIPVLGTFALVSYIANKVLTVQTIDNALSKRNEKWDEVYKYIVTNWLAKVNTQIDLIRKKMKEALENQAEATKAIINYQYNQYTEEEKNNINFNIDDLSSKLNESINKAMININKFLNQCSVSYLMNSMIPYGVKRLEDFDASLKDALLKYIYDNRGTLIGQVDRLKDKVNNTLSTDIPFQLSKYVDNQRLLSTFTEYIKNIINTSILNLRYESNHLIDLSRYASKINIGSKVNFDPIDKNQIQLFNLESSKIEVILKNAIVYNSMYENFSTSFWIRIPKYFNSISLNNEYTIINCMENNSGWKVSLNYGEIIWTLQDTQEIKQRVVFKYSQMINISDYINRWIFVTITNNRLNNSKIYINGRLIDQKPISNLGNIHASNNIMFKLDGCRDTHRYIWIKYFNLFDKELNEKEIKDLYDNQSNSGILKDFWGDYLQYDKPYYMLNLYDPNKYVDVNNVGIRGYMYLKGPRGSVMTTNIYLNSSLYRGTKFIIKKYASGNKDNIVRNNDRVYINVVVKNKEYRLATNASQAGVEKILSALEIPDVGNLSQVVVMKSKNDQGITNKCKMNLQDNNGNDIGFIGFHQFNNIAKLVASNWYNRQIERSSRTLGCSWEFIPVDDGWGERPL

[16] = target: Lethal factor (Bacillus anthracis) (UniProt P15917); test: Lethal factor protease inhibitors, Bacillus anthracis, multiplex microsphere cleavage assay, validation set (AID 588461); settings: flow cytometry, at 10 µM, stronger effect = higher value
Lethal factor (Bacillus anthracis), sequence (P15917 whole entry, looked up): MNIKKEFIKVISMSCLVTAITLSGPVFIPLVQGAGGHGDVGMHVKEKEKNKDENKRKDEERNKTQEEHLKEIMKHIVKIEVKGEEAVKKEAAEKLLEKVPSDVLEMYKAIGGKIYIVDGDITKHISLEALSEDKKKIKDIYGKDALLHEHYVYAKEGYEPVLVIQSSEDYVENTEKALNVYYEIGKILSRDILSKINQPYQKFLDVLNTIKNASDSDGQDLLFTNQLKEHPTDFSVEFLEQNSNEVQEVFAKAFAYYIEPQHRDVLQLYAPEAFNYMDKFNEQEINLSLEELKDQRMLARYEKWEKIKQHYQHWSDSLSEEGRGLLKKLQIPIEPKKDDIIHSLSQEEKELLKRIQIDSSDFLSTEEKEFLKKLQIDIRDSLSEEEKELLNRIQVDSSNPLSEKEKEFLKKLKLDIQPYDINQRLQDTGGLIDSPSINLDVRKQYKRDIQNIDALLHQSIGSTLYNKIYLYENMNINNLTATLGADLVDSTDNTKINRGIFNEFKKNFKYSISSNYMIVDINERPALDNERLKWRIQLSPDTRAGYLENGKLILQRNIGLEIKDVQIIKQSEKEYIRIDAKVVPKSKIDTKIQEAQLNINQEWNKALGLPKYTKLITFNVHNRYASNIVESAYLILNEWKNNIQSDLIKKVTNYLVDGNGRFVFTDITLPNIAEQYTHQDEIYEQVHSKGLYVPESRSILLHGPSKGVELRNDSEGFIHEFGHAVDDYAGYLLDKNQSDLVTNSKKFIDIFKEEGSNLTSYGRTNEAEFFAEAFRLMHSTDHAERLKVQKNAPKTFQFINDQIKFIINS

[17] = inhibitors of fungal efflux pumps CDR1, CDR2, MDR1, pilot screen, validation compound set, multiplex, phenotypic (AID 588506;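 active = efflux inhibition above 0.42, the validation set average plus 4 SD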;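 note: Nile Red retained in cells so higher fluorescence means more efflux inhibition; 0 = negative control wells and 1 = enniatin B 25 µM full block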); settings: S. cerevisiae pump-expressing triplex, Nile Red efflux flow cytometry; at 10 µM; stronger effect = higher value
[18] = target: ATP-binding cassette sub-family B member 6 (Homo sapiens) (UniProt Q9NP58); test: ABCB6 transporter inhibitors, pilot screen, K562-ABCB6 cells, flow cytometry, validation set (AID 588550;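 active = inhibition above the screen-wide mean plus 3 SD, about 51%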;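 note: 0% = DMSO wells and 100% = benzethonium chloride 70 µM positive control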); settings: K562-ABCB6 porphyrin accumulation, 1 h, at 10 µM, stronger effect = higher value
ATP-binding cassette sub-family B member 6 (Homo sapiens), sequence (Q9NP58 whole entry, looked up): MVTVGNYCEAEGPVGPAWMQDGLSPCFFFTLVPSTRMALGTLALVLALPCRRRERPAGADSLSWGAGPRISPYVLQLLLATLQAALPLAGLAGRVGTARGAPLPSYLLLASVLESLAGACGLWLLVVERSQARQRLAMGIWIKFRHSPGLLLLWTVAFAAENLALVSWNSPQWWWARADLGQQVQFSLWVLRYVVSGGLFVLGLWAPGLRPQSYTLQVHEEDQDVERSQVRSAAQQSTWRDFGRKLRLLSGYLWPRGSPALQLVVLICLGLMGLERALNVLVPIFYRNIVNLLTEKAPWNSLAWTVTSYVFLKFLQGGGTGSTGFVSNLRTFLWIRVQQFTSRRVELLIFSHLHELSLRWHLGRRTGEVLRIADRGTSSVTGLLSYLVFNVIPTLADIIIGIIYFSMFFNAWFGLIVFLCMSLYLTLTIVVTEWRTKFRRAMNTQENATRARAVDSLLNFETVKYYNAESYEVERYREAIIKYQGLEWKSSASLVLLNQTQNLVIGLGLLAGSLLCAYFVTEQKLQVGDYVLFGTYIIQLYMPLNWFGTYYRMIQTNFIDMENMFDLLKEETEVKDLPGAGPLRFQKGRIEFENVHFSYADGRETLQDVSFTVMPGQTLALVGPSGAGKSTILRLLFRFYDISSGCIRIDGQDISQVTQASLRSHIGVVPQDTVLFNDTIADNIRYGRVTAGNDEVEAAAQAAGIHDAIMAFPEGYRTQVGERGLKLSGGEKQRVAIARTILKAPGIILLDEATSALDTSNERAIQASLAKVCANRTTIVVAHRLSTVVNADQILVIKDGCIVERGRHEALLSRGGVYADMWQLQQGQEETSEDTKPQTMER

[19] = promoters of myeloid differentiation in arrested cells, primary screen, cell-based, GFP/MAC1 double positive, flow cytometry, validation set (AID 588685;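 active = differentiation response of at least 50%, scaled between solvent and reference control, from cells with both markers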;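 note: compound exposure lasts four days before antibody staining and flow analysis; 0% = DMSO wells and 100% = 5 µM fulvestrant positive control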); settings: ER-HoxA9 marrow cells, stronger effect = higher value

Structure (SMILES)	percent of DMSO control GFP [1]	GFP response vs DMSO [2]	percent response of DMSO control [3]	GFP response vs DMSO [4]	GFP response, % of DMSO [5]	double positive events [6]	vesicle binding response [6]	inhibition [7]	superoxide response (% of plate) [8]	aptamer binding inhibition [9]	response [10]	inhibition [11]	response [12]	binding (% of control) [13]	inhibition [14]	inhibition [15]	inhibition [16]	efflux inhibition (fraction of control) [17]	inhibition [18]	differentiation response [19]
C[N+]1(C)CCOC(O)(c2ccc(-c3ccc(C4(O)C[N+](C)(C)CCO4)cc3)cc2)C1 (stereo not given)	94.6% (inactive)	126% (inactive)	101% (inactive)	76.5% (inactive)	88% (inactive)	64.9%	192% (inactive)	9.37% (inactive)	113% (inactive)	-3% (inactive)	-10.1% (inactive)	1.77% (inactive)	2.1% (inactive)	101% (inactive)	1.7% (inactive)	0.1% (inactive)	0.5% (inactive)	0.19 (inactive)	15% (inactive)	2.46% (inactive)
CC[C@]12C=CCN3CCC4(c5cc(Br)c(OC)cc5N(C)C4[C@@](O)(C(=O)OC)[C@@H]1OC(C)=O)C32 (stereo not given in full)	88.9% (inactive)	130% (inactive)	96.6% (inactive)	84.2% (inactive)	90.5% (inactive)	48.2%	18.6% (active)	29.7% (inactive)	95.7% (inactive)	5% (inactive)	-10.3% (inactive)	-7.24% (inactive)	5.2% (inactive)	109% (inactive)	2.5% (inactive)	1.6% (inactive)	-5.6% (inactive)	0.23 (inactive)	10% (inactive)	0% (inactive)
O=c1c2ccccc2nc(/C=C/c2ccc3c(c2)OCO3)n1-c1ccccc1	102% (inactive)	105% (inactive)	100% (inactive)	110% (inactive)	98.9% (inactive)	59.9%	140% (inactive)	1.44% (inactive)	90.1% (inactive)	4% (inactive)	-4.14% (inactive)	-1.43% (inactive)	-7.21% (inactive)	106% (inactive)	-0.7% (inactive)	0.6% (inactive)	-5% (inactive)	0.33 (inactive)	0% (inactive)	7.82% (inactive)
OCc1cnc[nH]1	103% (inactive)	109% (inactive)	98.9% (inactive)	101% (inactive)	99.4% (inactive)	62.2%	4490% (inactive)	11% (inactive)	104% (inactive)	0% (inactive)	-1.18% (inactive)	3.29% (inactive)	1.03% (inactive)	97.4% (inactive)	0.1% (inactive)	-0.3% (inactive)	1.2% (inactive)	-0.01 (inactive)	-11% (inactive)	-10.5% (inactive)
[N-]=[N+]=CC(=O)OC[C@H](N)C(=O)O	102% (inactive)	102% (inactive)	100% (inactive)	109% (inactive)	110% (inactive)	64.4%	133% (inactive)	12.5% (inactive)	97.4% (inactive)	5% (inactive)	-13% (inactive)	4.06% (inactive)	2.12% (inactive)	92.8% (inactive)	2.7% (inactive)	1.2% (inactive)	2.3% (inactive)	-0.13 (inactive)	5% (inactive)	0.92% (inactive)
CC[N+]1(C)CCCC(OC(=O)C(O)(c2ccccc2)c2ccccc2)C1 (stereo not given)	99% (inactive)	102% (inactive)	103% (inactive)	103% (inactive)	119% (inactive)	61%	160% (inactive)	5.69% (inactive)	96.5% (inactive)	4% (inactive)	-15.3% (inactive)	-0.87% (inactive)	-0.49% (inactive)	107% (inactive)	0.8% (inactive)	-0.6% (inactive)	8% (inactive)	0.04 (inactive)	1% (inactive)	-5.97% (inactive)
C[C@H]1OC[C@@H](C[N+](C)(C)C)O1	100% (inactive)	98.7% (inactive)	101% (inactive)	92.6% (inactive)	96.2% (inactive)	62.3%	144% (inactive)	-6.45% (inactive)	95.3% (inactive)	3% (inactive)	2.48% (inactive)	5.6% (inactive)	4.51% (inactive)	102% (inactive)	0.4% (inactive)	0.4% (inactive)	4.6% (inactive)	-0.16 (inactive)	-2% (inactive)	-10.4% (inactive)
O=c1[nH]c(=S)n(-c2ccccc2)c(O)c1/C=N/N1CCCCC1c1cccnc1 (stereo not given)	101% (inactive)	100% (inactive)	90.8% (inactive)	84.8% (inactive)	93% (inactive)	64%	885% (inactive)	-37.8% (inactive)	100% (inactive)	4% (inactive)	0.69% (inactive)	1.04% (inactive)	4.77% (inactive)	100% (inactive)	-0.8% (inactive)	0.8% (inactive)	-6.8% (inactive)	-0.04 (inactive)	0% (inactive)	4.15% (inactive)
COc1cc2c3cc1Oc1cc(ccc1O)C[C@@H]1c4c(cc(OC)c(O)c4Oc4ccc(cc4)C[C@H]3N(C)CC2)CCN1C	88.2% (inactive)	125% (inactive)	107% (inactive)	81.4% (inactive)	90.5% (inactive)	56.5%	214% (inactive)	7.43% (inactive)	92.4% (inactive)	2% (inactive)	17.5% (inactive)	19.2% (inactive)	1.91% (inactive)	105% (inactive)	-3.1% (inactive)	-3% (inactive)	-7.1% (inactive)	0.05 (inactive)	10% (inactive)	-3.28% (inactive)
